According to ChEMBL document CHEMBL1961873, “Compounds: GSK PKIS; Assays: Nanosyn kinase panel” (2012):
Several values for one entry are separate records, joined by “and”; a condition that tells them apart may be missing. Identical values can stand only once.

Assays:
[1] = target: Tyrosine-protein kinase receptor UFO (Homo sapiens) (UniProt P30530); conditions: at 1 µM
[2] = target: Tyrosine-protein kinase Blk (Homo sapiens) (UniProt P51451); conditions: at 0.1 µM
[3] = target: Tyrosine-protein kinase Blk (Homo sapiens) (UniProt P51451); conditions: at 1 µM
[4] = target: T1, Cytoplasmic tyrosine-protein kinase BMX (Homo sapiens) (UniProt P51813); conditions: at 0.1 µM
T1 sequence (whole entry): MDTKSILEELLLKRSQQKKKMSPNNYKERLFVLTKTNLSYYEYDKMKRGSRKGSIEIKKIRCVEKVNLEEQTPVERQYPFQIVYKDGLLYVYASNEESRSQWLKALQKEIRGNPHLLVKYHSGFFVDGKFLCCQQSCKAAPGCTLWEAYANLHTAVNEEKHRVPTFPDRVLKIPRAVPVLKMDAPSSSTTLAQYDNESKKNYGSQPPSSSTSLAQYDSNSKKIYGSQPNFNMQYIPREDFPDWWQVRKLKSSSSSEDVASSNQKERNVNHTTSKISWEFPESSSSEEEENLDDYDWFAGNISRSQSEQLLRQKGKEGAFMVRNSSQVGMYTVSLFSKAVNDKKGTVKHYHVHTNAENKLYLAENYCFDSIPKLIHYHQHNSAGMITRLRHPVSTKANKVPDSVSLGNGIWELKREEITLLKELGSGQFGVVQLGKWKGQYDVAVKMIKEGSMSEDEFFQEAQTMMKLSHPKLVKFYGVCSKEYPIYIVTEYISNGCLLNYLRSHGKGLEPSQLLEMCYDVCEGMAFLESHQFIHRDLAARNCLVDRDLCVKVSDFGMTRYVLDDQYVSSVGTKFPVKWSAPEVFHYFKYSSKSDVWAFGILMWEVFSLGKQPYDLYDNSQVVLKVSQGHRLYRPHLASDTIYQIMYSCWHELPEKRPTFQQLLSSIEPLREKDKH

[5] = target: T1, Cytoplasmic tyrosine-protein kinase BMX (Homo sapiens); conditions: at 1 µM
[6] = target: Protein-tyrosine kinase 6 (Homo sapiens) (UniProt Q13882); conditions: at 0.1 µM
[7] = target: Protein-tyrosine kinase 6 (Homo sapiens) (UniProt Q13882); conditions: at 1 µM
[8] = target: Tyrosine-protein kinase BTK (Homo sapiens) (UniProt Q06187); conditions: at 0.1 µM
[9] = target: Tyrosine-protein kinase BTK (Homo sapiens) (UniProt Q06187); conditions: at 1 µM
[10] = target: Tyrosine-protein kinase CSK (Homo sapiens) (UniProt P41240); conditions: at 0.1 µM
[11] = target: Tyrosine-protein kinase CSK (Homo sapiens) (UniProt P41240); conditions: at 1 µM
[12] = target: T2, Discoidin domain-containing receptor 2 (Homo sapiens) (UniProt Q16832); conditions: at 0.1 µM
T2 sequence (whole entry): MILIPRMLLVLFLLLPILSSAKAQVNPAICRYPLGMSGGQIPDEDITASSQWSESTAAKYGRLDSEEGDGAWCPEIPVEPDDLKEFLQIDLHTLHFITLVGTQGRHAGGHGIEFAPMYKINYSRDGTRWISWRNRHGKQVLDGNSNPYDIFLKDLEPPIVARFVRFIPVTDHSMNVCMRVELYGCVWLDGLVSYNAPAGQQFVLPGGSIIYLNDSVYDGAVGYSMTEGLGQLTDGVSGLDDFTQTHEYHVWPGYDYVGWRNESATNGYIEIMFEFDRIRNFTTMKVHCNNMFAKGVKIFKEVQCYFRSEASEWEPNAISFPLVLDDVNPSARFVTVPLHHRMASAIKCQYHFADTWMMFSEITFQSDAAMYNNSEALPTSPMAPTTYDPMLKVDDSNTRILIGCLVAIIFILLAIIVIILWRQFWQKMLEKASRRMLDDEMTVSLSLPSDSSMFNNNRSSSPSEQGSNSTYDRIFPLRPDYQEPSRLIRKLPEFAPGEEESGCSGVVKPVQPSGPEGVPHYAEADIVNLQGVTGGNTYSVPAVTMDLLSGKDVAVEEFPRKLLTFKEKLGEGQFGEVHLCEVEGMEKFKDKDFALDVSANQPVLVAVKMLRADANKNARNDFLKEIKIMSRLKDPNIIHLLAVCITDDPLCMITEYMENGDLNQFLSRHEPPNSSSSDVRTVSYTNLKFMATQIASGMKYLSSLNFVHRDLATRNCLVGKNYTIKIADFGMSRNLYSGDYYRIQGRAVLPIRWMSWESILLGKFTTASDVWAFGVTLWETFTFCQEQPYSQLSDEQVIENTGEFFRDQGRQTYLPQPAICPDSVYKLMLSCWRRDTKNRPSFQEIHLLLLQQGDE

[13] = target: T2, Discoidin domain-containing receptor 2 (Homo sapiens); conditions: at 1 µM
[14] = target: Epidermal growth factor receptor (Homo sapiens) (UniProt P00533); conditions: at 0.1 µM
Chain of Epidermal growth factor receptor (Homo sapiens) (P00533 whole entry): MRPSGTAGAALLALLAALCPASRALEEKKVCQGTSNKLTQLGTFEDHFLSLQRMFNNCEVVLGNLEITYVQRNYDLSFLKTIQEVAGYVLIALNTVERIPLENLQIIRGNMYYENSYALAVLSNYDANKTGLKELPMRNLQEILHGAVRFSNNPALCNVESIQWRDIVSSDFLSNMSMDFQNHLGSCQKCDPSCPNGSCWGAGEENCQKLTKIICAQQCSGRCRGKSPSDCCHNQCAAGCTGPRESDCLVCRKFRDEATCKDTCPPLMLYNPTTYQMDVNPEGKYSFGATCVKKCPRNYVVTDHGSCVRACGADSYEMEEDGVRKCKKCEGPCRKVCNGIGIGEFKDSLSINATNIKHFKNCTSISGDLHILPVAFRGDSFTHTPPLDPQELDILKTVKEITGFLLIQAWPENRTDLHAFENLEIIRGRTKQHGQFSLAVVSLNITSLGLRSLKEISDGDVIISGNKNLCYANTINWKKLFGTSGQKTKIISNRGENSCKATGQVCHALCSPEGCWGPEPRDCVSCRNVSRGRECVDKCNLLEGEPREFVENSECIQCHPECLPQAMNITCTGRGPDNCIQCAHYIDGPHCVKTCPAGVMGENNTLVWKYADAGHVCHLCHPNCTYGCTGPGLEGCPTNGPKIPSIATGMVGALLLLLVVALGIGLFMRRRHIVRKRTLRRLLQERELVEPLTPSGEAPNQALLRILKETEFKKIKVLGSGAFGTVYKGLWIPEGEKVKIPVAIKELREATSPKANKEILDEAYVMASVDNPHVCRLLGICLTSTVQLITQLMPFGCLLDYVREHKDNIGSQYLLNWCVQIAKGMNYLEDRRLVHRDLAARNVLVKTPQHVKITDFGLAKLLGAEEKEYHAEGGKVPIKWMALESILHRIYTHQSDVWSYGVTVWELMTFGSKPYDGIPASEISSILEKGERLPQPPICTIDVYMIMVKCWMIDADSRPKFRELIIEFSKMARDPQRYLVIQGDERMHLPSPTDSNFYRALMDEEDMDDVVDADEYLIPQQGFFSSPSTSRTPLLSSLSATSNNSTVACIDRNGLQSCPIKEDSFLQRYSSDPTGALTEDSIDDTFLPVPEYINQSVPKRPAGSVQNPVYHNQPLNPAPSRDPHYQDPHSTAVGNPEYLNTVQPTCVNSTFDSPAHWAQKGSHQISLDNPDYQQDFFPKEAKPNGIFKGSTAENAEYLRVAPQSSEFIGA

[15] = target: Epidermal growth factor receptor (Homo sapiens) (UniProt P00533); conditions: at 1 µM
[16] = tested on: Epidermal growth factor receptor (Homo sapiens), P00533 [L858R]; conditions: at 0.1 µM
[17] = tested on: Epidermal growth factor receptor (Homo sapiens), P00533 [L858R]; conditions: at 1 µM
[18] = tested on: Epidermal growth factor receptor (Homo sapiens), P00533 [L861Q]; conditions: at 0.1 µM
Chain of Epidermal growth factor receptor (Homo sapiens), P00533 [L861Q] (P00533 whole entry L861Q): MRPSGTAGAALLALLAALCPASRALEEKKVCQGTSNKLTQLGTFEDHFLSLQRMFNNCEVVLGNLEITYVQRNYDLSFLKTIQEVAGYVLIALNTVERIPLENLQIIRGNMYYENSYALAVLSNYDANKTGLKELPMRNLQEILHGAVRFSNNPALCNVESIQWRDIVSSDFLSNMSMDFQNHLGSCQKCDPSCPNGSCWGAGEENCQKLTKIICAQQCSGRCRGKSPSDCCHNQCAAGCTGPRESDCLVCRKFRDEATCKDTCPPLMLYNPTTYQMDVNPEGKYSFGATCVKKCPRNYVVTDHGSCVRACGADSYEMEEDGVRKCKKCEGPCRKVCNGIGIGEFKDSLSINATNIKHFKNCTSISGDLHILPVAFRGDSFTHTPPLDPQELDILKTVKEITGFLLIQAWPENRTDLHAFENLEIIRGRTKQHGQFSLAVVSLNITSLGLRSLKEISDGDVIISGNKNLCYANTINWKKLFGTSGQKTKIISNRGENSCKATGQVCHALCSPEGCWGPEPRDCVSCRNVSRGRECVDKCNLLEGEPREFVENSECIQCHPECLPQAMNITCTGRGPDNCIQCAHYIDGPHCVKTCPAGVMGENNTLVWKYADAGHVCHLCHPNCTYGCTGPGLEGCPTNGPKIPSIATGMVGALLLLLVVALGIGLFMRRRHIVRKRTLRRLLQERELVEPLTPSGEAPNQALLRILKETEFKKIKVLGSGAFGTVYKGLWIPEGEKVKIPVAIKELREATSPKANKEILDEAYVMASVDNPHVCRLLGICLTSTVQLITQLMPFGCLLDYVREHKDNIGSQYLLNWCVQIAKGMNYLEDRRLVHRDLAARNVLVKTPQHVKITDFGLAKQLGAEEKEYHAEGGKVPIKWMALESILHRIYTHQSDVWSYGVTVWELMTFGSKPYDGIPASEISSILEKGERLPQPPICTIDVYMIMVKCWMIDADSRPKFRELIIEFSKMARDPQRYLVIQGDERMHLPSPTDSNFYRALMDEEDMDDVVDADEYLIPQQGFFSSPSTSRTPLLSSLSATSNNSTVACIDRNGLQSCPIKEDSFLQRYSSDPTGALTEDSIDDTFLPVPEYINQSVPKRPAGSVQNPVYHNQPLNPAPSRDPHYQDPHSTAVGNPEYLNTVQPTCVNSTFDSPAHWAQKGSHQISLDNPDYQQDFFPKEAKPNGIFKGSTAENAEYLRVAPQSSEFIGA

[19] = tested on: Epidermal growth factor receptor (Homo sapiens), P00533 [L861Q]; conditions: at 1 µM
[20] = tested on: Epidermal growth factor receptor (Homo sapiens), P00533 [T790M]; conditions: at 0.1 µM
Chain of Epidermal growth factor receptor (Homo sapiens), P00533 [T790M] (P00533 whole entry T790M): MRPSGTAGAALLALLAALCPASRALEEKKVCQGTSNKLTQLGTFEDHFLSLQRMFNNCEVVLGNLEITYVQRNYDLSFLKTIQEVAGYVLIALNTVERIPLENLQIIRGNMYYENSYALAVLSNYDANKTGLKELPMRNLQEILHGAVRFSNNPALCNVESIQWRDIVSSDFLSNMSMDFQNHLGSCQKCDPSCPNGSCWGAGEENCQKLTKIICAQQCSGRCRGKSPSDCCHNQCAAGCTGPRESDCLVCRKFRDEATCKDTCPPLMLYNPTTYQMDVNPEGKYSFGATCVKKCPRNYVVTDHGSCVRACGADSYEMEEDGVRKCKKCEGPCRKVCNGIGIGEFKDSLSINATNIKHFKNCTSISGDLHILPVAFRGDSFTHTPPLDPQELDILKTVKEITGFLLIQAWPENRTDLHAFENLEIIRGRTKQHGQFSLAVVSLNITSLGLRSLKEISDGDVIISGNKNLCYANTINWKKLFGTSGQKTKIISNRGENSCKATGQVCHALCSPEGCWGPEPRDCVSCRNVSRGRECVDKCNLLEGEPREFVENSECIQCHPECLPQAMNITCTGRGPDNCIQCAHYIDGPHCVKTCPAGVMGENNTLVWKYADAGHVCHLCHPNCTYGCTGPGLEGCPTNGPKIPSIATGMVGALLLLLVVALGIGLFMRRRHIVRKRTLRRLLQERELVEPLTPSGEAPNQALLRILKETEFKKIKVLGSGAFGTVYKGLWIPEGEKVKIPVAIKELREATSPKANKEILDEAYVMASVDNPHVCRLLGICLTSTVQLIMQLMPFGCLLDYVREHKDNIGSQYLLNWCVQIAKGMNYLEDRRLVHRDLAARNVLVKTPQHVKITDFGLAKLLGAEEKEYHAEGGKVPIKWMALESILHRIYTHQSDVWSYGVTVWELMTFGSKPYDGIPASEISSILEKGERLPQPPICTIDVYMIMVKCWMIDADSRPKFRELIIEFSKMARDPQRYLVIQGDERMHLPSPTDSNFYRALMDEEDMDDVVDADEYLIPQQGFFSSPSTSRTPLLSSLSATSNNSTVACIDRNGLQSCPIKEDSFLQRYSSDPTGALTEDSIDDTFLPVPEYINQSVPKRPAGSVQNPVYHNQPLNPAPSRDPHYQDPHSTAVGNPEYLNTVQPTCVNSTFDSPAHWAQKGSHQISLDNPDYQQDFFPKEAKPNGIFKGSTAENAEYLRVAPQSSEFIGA

Chain of Tyrosine-protein kinase receptor UFO (Homo sapiens) (P30530 whole entry): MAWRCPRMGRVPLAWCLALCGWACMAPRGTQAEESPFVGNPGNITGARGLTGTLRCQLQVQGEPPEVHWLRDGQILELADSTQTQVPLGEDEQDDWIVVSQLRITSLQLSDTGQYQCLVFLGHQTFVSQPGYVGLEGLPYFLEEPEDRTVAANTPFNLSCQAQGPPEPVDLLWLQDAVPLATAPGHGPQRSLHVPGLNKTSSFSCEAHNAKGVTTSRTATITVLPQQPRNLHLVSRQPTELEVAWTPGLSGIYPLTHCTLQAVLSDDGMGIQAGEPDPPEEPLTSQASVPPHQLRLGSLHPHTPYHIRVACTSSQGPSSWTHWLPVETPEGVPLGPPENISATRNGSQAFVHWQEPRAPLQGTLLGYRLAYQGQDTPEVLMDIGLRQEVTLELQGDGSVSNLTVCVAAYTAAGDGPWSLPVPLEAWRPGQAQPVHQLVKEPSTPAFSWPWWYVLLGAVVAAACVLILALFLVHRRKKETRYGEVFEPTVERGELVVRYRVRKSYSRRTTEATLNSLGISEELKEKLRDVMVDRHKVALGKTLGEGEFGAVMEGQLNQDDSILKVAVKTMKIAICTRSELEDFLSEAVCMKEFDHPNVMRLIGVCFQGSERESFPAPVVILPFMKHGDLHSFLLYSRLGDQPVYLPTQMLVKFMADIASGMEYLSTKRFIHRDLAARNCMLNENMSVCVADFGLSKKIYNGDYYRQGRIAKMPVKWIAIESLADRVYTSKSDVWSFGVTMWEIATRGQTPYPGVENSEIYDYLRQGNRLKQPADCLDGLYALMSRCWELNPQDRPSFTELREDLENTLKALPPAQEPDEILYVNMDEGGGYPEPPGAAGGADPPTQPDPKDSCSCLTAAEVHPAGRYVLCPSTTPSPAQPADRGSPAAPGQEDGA
Chain of Tyrosine-protein kinase Blk (Homo sapiens) (P51451 2-505 limits assumed): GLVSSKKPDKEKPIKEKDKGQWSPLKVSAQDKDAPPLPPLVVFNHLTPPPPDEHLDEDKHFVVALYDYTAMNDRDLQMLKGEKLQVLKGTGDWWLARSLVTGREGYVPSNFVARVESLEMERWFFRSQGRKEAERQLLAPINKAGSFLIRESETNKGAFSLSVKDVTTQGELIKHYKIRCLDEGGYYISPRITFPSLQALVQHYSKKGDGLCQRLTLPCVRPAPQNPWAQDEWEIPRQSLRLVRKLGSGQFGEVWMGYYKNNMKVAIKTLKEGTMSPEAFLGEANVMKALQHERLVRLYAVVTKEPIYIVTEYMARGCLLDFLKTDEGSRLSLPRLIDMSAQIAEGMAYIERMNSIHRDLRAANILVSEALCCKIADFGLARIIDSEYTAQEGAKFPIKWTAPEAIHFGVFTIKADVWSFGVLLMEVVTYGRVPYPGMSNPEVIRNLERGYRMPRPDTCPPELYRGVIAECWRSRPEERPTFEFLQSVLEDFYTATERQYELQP

Structure (SMILES)	inhibition [1]	inhibition [2]	inhibition [3]	inhibition [4]	inhibition [5]	inhibition [6]	inhibition [7]	inhibition [8]	inhibition [9]	inhibition [10]	inhibition [11]	inhibition [12]	inhibition [13]	inhibition [14]	inhibition [15]	inhibition [16]	inhibition [17]	inhibition [18]	inhibition [19]	inhibition [20]
CN(c1ccc(NC(=O)NCCN2CCOCC2)cc1)c1ccnc(Nc2ccc(CS(C)(=O)=O)cc2)n1	-4.88%	2.89%	8.61%	0.59%	22.6%	2.66%	8.9%	1.05%	2.3%	3.59%	13.1%	24.3%	76%	-0.15%	1.28%	3.77%	6.75%	2.81%	3.82%	2.04%
CC1=C(C(=O)Nc2ccc3[nH]ncc3c2)C(c2ccc(F)cc2)N=C(c2ccc(C(F)(F)F)nc2)N1 (stereo not given)	-0.71%	2.98%	3.72%	-0.04%	3.01%	2.13%	3.49%	0.06%	0.16%	1.42%	6.65%	1.54%	6.22%	3.43%	7.73%	4.85%	6.69%	2.32%	2.72%	0.14%
Nc1ncnc2occ(-c3ccc(NC(=O)Nc4cc(C(F)(F)F)ccc4F)cc3)c12	37.3% and 23.5%	4.09% and 1.25%	39% and 23.5%	17.8% and 9.86%	69.5% and 57.2%	3.76% and -0.33%	4.26% and 3.06%	0.97% and 0.09%	5.11% and 1.18%	6.39% and 0.36%	41% and 18.6%	46.1% and 33.6%	80% and 79.7%	1.05% and 12.5%	5.41% and 15.6%	2.23% and 3.14%	1.42% and 3.22%	3.11% and 1.25%	1.69% and 1.44%	1.74% and 0.3%
c1ccc(-c2n[nH]cc2-c2ccnc(-c3ccc(OCCn4ccnc4)cc3)c2)nc1	-0.26%	-0.32%	1.78%	-0.48%	0.53%	2.69%	8.22%	0.31%	-1.64%	1%	1.94%	0.36%	1.9%	0.25%	5.66%	1.97%	24.5%	-0.83%	5.84%	-1.24%
COc1ccccc1-c1cc(/C=C2\C(=O)Nc3ncc(Br)cc32)cc(Br)c1O	-1.51%	2.49%	10.7%	0.75%	6.48%	5.88%	3.92%	1.5%	2.07%	3.21%	3.65%	2.75%	10.6%	-0.76%	2.08%	-0.74%	0.61%	2.99%	4.29%	1.88%
NS(=O)(=O)c1cccc(N/C=C2\C(=O)Nc3ccccc32)c1	-2.91%	2.39%	8.59%	2.23%	5.84%	3.79%	5.69%	0.73%	-0.4%	3.86%	-0.23%	4.35%	6%	5.8%	9.72%	2.03%	3.12%	2.12%	2.32%	2.62%
OCCCNc1nccc(-c2c(-c3ccc(F)cc3)nn3cc(C(F)(F)F)ccc23)n1	1.31%	1.06%	2.83%	5.93%	3.3%	1.91%	5.03%	0.07%	0.45%	4.06%	1.58%	3.25%	19.3%	0.97%	9.16%	5.62%	24.6%	2.61%	6.62%	0.96%
NC(=O)c1ccc2c(-c3ccnc(NCCCO)n3)c(-c3ccc(F)cc3)nn2c1	0.42%	2.21%	6.11%	1.45%	9.25%	6.4%	17.1%	0.41%	0.35%	6.17%	7.7%	4.1%	22.4%	1.88%	17.3%	10.1%	50.6%	4.58%	16.6%	2.86%
O=C(O[C@H]1CN[C@H](C#Cc2cc3ncnc(Nc4ccc(OCc5cccc(F)c5)c(Cl)c4)c3s2)C1)N1CCOCC1	-9.27%	3.99%	1.91%	-1.21%	3.25%	5.25%	9.3%	0.42%	-0.33%	7.67%	7.44%	1%	2.47%	77.1%	77.1%	40.9%	87%	42.8%	75.2%	5.1%
Cc1nnc(-c2cccc(-c3ccc(C(=O)NCC4CC4)cc3)c2)o1	-8.4%	3.6%	1.41%	-0.51%	5.89%	6.64%	7.36%	0.03%	1.05%	7.99%	7.37%	2.21%	3.42%	1.17%	3.25%	2.9%	6.91%	3.75%	5.65%	3.93%
Nc1nccc(-c2c(-c3ccc(F)cc3)ncn2C2CCNCC2)n1	8.06% and 1.45%	-1.45% and 0.8%	-0.17% and 2.22%	1.14% and -5.53%	-1.15% and 0.2%	-3.88% and 1.44%	2.01% and 4.41%	-0.49% and -0.93%	-0.59% and 0.22%	-4.42% and 4.09%	-3.76% and 3.13%	-1.68% and 1.35%	0.32%	-0.4% and 2.01%	5.66% and 6.46%	-0.59% and 2.85%	6.1% and 10.9%	-3.23% and 1.91%	1.42% and 4.42%	-2.84% and -2.65%
O=C1Nc2ccccc2/C1=C1\CCc2cc(O)ccc21	1.9%	4.37%	22%	0.61%	7.52%	5%	4.05%	-0.87%	0.47%	5.49%	4.47%	2.06%	3.76%	0.24%	1.05%	1.94%	2.87%	2.16%	-0.57%	1.76%
CC1(C)CC(n2cnc(-c3ccc(F)cc3)c2-c2ccnc(N)n2)CC(C)(C)N1	1.58%	0.51%	1.43%	-2.57%	1.06%	-2.17%	1.66%	-1.42%	-1.35%	-0.2%	-2.23%	1.3%	-0.87%	0.38%	-0.12%	-1.07%	0.2%	-0.41%	-1%	-0.77%
